From PubChem BioAssay (NCI) come the findings set out here.

Some test systems named below: SR leukemia; RPMI-8226 leukemia; OVCAR-8 ovarian; OVCAR-5 ovarian; OVCAR-4 ovarian; SK-OV-3 ovarian; IGROV1 ovarian; OVCAR-3 ovarian; HS 578T breast; NCI/ADR-RES ovarian.
Holding throughout (assay): NCI-60 one-dose screen, 48 h (100 = growth as untreated, 0 = no growth, -100 = all killed)
Details in all cases: 10 µM

This is part of a sample that, as a whole, favours compounds with a hit. Of some 83,000 tested, about 20% had one in any assay.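 Step 1: grow cells in 96-well plates. Step 2: add test compound at a single concentration. Step 3: incubate 48 h. Step 4: record percent growth.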 A number with no mark means an inactive call. The source made the active and inactive calls. The calls were made as follows: active = growth percent below 10; inactive = the rest.

Turning to `O=[N+]([O-])c1ccc(-c2nc(-c3ccccc3)c(-c3ccccc3)n2-c2ccccc2)cc1`, the growth in the test on SR leukemia is 4.19% (active); in the test with RPMI-8226 leukemia, -20.3% (active); in the test with OVCAR-8 ovarian, 26.7%; in the test on OVCAR-5 ovarian, 91.5%; with OVCAR-4 ovarian, 24.7%; in the test on SK-OV-3 ovarian, 55.5%. In addition, the growth with IGROV1 ovarian is -29.1% (active); with OVCAR-3 ovarian, 40.2%; with HS 578T breast, 20.5%; in the test on NCI/ADR-RES ovarian, 5.77% (active).

Regarding `Cc1ccc(S(=O)(=O)Oc2ccccc2-c2ccccc2)cc1`, the growth in the test with SR leukemia is 8.73% (active); with RPMI-8226 leukemia, 34.4%; with OVCAR-8 ovarian it was 41.6%; with OVCAR-5 ovarian it was 63.6%; in the test on OVCAR-4 ovarian, 60.7%; with SK-OV-3 ovarian, 23%. Further, the growth with IGROV1 ovarian is 35.6%; in the test on OVCAR-3 ovarian, -28.1% (active); with HS 578T breast, -21.5% (active); in the test with NCI/ADR-RES ovarian, -7.58% (active).

Turning to `COc1cc(OC)cc(-c2n/c(=C\c3c(O)[nH]c4ccc(OC)cc34)cc3c2=Nc2ccccc2-3)c1`, the growth in the test with SR leukemia was 9.3% (active); with RPMI-8226 leukemia it was 77.8%; with OVCAR-8 ovarian, 72.7%; in the test with OVCAR-5 ovarian it was 122%; in the test on OVCAR-4 ovarian, 15.3%; in the test on SK-OV-3 ovarian it was 126%. In addition, the growth in the test with IGROV1 ovarian was 86.5%; in the test with OVCAR-3 ovarian, 94.6%; in the test on HS 578T breast, 95.3%; in the test on NCI/ADR-RES ovarian it was 69.4%.

As for `COc1ccc(-c2nc(-c3nc4ccc(C)cc4[nH]3)c3ccccn23)cc1`, the growth in the test on SR leukemia is 33.2%; in the test with RPMI-8226 leukemia it was -6.44% (active); in the test on OVCAR-8 ovarian, 6.19% (active); in the test with OVCAR-5 ovarian it was 88.5%; in the test with OVCAR-4 ovarian, 44.1%; in the test on SK-OV-3 ovarian, 85.9%. The growth in the test with IGROV1 ovarian is 36.5%; in the test on OVCAR-3 ovarian, 72.6%; in the test on HS 578T breast, 74.7%; in the test on NCI/ADR-RES ovarian, 22.6%.

On to `Cc1ccc2nc3[nH]c(=O)[nH]c(=O)c3c(N)c2c1`, for which the growth was 95.6% in the test with SR leukemia; 89.8% in the test with RPMI-8226 leukemia; 88.5% in the test on OVCAR-8 ovarian; 92.9% in the test with OVCAR-5 ovarian; 81.7% in the test on OVCAR-4 ovarian; 86% in the test with SK-OV-3 ovarian. The growth is 75.1% in the test with IGROV1 ovarian, 101% with OVCAR-3 ovarian, 79.2% in the test on HS 578T breast and 97.8% with NCI/ADR-RES ovarian.

As for `Oc1cc(O)c(Br)cc1Br`, the growth with SR leukemia is 85.7%; in the test on RPMI-8226 leukemia, 99.4%; with OVCAR-8 ovarian it was 103%; in the test on OVCAR-5 ovarian it was 107%; in the test with OVCAR-4 ovarian it was 98.2%; in the test with SK-OV-3 ovarian, 107%. The growth was 102% in the test on IGROV1 ovarian, 110% in the test with OVCAR-3 ovarian, 107% in the test with HS 578T breast and 105% in the test with NCI/ADR-RES ovarian.

With `CN(C)CCCN(Cc1ccccc1O)C(=S)Nc1ccc(Cl)cc1`, the growth is 95% in the test on SR leukemia; 93.5% with RPMI-8226 leukemia; 98.2% in the test with OVCAR-8 ovarian; 110% in the test on OVCAR-5 ovarian; 111% in the test on OVCAR-4 ovarian; 107% with SK-OV-3 ovarian. For the same compound, the growth in the test with IGROV1 ovarian is 106%; with OVCAR-3 ovarian it was 112%; with HS 578T breast, 89%; in the test on NCI/ADR-RES ovarian it was 104%.

For `CCN(CC)CC(O)Cc1ccc(OC)cc1` (stereo not given), the growth in the test with SR leukemia is 104%; in the test with RPMI-8226 leukemia it was 108%; in the test on OVCAR-8 ovarian, 110%; with OVCAR-5 ovarian, 106%; in the test on OVCAR-4 ovarian, 113%; in the test on SK-OV-3 ovarian it was 114%. Also, the growth is 122% in the test on IGROV1 ovarian, 125% in the test with OVCAR-3 ovarian, 107% in the test with HS 578T breast and 113% in the test on NCI/ADR-RES ovarian.

Regarding `N#C/C(=C\N1C(=O)/C(=C/c2cccc([N+](=O)[O-])c2)SC1=S)c1nc2ccccc2s1`, the growth in the test with SR leukemia is 73.4%; with RPMI-8226 leukemia it was 60.4%; with OVCAR-8 ovarian, 94.7%; with OVCAR-5 ovarian, 102%; with OVCAR-4 ovarian, 61.4%; in the test with SK-OV-3 ovarian, 77.7%. The growth in the test on IGROV1 ovarian is 83.7%; in the test on OVCAR-3 ovarian, 90.4%; with HS 578T breast it was 95.9%; in the test with NCI/ADR-RES ovarian, 94.1%.

For the compound `N#Cc1c(-c2ccccc2)nc(SCC(=O)N2CCOCC2)[nH]c1=O`, the growth with SR leukemia is 90.1%; with RPMI-8226 leukemia, 99%; in the test with OVCAR-8 ovarian, 99.3%; in the test with OVCAR-5 ovarian, 103%; in the test on OVCAR-4 ovarian, 104%; in the test with SK-OV-3 ovarian it was 90.7%. Besides, the growth is 112% with IGROV1 ovarian, 110% in the test on OVCAR-3 ovarian, 108% in the test with HS 578T breast and 103% in the test with NCI/ADR-RES ovarian.

Regarding `O=C1/C(=C/c2ccc(O)cc2O)N=C2SCCCN12`, the growth is 89.8% in the test with SR leukemia; 103% in the test with RPMI-8226 leukemia; 97.5% in the test with OVCAR-8 ovarian; 92.9% with OVCAR-5 ovarian; 97.1% with OVCAR-4 ovarian; 102% with SK-OV-3 ovarian. For the same compound, the growth with IGROV1 ovarian is 101%; with OVCAR-3 ovarian, 98.6%; in the test with HS 578T breast, 105%; in the test on NCI/ADR-RES ovarian, 98.7%.

With `N#CN1CC[C@H](C(=O)Nc2ncc(-c3ccccc3)s2)C1`, the growth with SR leukemia is 0.907% (active); in the test on RPMI-8226 leukemia, 3.84% (active); with OVCAR-8 ovarian it was 2.85% (active); in the test on OVCAR-5 ovarian, 1.27% (active); in the test with OVCAR-4 ovarian it was -6.05% (active); in the test with SK-OV-3 ovarian, 5.15% (active). For the same compound, the growth in the test with IGROV1 ovarian was 11%; with OVCAR-3 ovarian, -32.5% (active); with HS 578T breast it was -7.39% (active); in the test with NCI/ADR-RES ovarian, 4.61% (active).

On to `CCOC(=O)c1c(Cl)c2c(n1Cc1cccc(OC)c1)-c1oncc1CC2`, for which the growth is 8.61% (active) in the test on SR leukemia; 35.4% with RPMI-8226 leukemia; 37.4% in the test on OVCAR-8 ovarian; 74.3% in the test with OVCAR-5 ovarian; 56.7% in the test on OVCAR-4 ovarian; 17.2% in the test with SK-OV-3 ovarian. The growth in the test with IGROV1 ovarian is 23.5%; in the test with OVCAR-3 ovarian it was -34.9% (active); in the test on HS 578T breast it was -11.2% (active); with NCI/ADR-RES ovarian, 1.8% (active).

Take `C=CCOc1ccc2c(c1)CC[C@@H]1[C@@H]2CC[C@]2(C)C(=O)/C(=N/O)C[C@@H]12`: the growth was 7.72% (active) in the test on SR leukemia; 20.2% with RPMI-8226 leukemia; 70.5% with OVCAR-8 ovarian; 44.7% in the test on OVCAR-5 ovarian; 8.34% (active) in the test on OVCAR-4 ovarian; 81.8% with SK-OV-3 ovarian. In addition, the growth in the test on IGROV1 ovarian is 0.671% (active); in the test on OVCAR-3 ovarian it was 75.6%; in the test on HS 578T breast, 35.4%; with NCI/ADR-RES ovarian it was 57.6%.
